Drawing on PubChem BioAssay (EPA / NIEHS), this text covers outcome and AC50 for eight compounds.

What is called AC50 is the concentration giving half of the maximal activity seen.

Results filed as inconclusive are left out. Active and inactive are the calls of the source. Rule for the calls, unless noted: active = hit-call score of the fitted dose curve at least 0.9, where 1 is the maximum; inconclusive = response in the unintended direction; inactive = score below 0.9.

Test [1] has as its target Androgen receptor (Homo sapiens) (UniProt P10275). Kind of test: ATG_AR_TRANS: Attagene TRANS-FACTORIAL HepG2 Assay for human Androgen Receptor (AR) (AID 2282973). As to conditions: HepG2 Attagene TRANS-FACTORIAL AR reporter transcription. In short, it runs like this: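 Steps: transfect HepG2 with multiple GAL4-UAS reporter transcription units (TRANS format, exogenous NR-Gal4 protein); dose 24 h; isolate RNA, reverse-transcribe, PCR-amplify, FAM-label, HpaI-digest; resolve by capillary electrophoresis. Positive direction vs DMSO.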

In test [2] the target is rat CYP1A2, Cyp1a2 (gene 24297) (UniProt P04799). Kind of test: NVS_ADME_rCYP1A2: NovaScreen (NVS) CYP450-related Enzyme Activity (ADME) Assay for rat CYP1A2 (AID 2283115). In short, it runs like this: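 Cell-free recombinant rat enzyme with fluorogenic substrate, read by fluorescence intensity 1 hour after dosing. Loss of signal versus acetonitrile negative control; primary screen at 10 uM in duplicate, actives followed in concentration series.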

In test [3] the target is human Fibroblast Growth Factor Receptor 1 (FGFR1), FGFR1 (gene 2260) (UniProt P11362). Kind of test: NVS_ENZ_hFGFR1: NovaScreen (NVS) Enzymatic Assay for human Fibroblast Growth Factor Receptor 1 (FGFR1) (AID 2283159). Put shortly:
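Cell-free recombinant kinase with fluorescent substrate, product separated by electrophoretic mobility shift; read 1 hour after dosing, loss of signal relative to DMSO. Initial screen in duplicate at 25 uM, actives followed in concentration series.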

For test [4], the target named is human AMP-activated Protein Kinase, alpha 1 (AMPKa1), PRKAA1 (gene 5562) (UniProt Q13131). Nature of the test: NVS_ENZ_hAMPKa1: NovaScreen (NVS) Enzymatic Assay for human AMP-activated Protein Kinase, alpha 1 (AMPKa1) (AID 2283130). In short, it runs like this:
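Recombinant human AMPKα1 activity was measured cell-free by fluorescent substrate conversion with electrophoretic mobility-shift separation, 1 h after dosing. Duplicate single-point screening was at 25 uM; actives (≥30% inhibition) were retested in concentration-response up to 50 uM.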

For test [5], the target named is rat Monoamine Oxidase, MAO-B, Peripheral (MAOBP), Maob (gene 25750) (UniProt P19643). Nature of the test: NVS_ENZ_rMAOBP: NovaScreen (NVS) Enzymatic Assay for rat Monoamine Oxidase, MAO-B, Peripheral (MAOBP) (AID 2283242).
Test [6] addresses bovine Gamma-Aminobutyric Acid Type A Receptor BDZ, alpha 1 site (GABARa1), GABRA1 (gene 780973) (UniProt P08219). Nature of the test: NVS_LGIC_bGABARa1: NovaScreen (NVS) Ligand-Gated Ion Channel Assay for bovine Gamma-Aminobutyric Acid Type A Receptor BDZ, alpha 1 site (GABARa1) (AID 2283321). In short, it runs like this: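 Radioligand competition binding on bovine cortical membranes, 0.75 h, filter-based scintillation counting. Primary single concentration 25 uM in duplicate; actives rerun in concentration-response to 50 uM max. Loss of signal fitted versus DMSO.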

For test [7], the target named is rat Gamma-Aminobutyric Acid Type A Receptor BDZ, alpha 6 site (GABARa6), Gabra6 (gene 29708) (UniProt P30191). Kind of test: NVS_LGIC_rGABARa6: NovaScreen (NVS) Ligand-Gated Ion Channel Assay for rat Gamma-Aminobutyric Acid Type A Receptor BDZ, alpha 6 site (GABARa6) (AID 2283339). Put shortly: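 Rat cerebellar membranes; radioligand binding, filtration and scintillation counting, read 1 h after dosing. Single-concentration duplicate screen at 25 uM, then concentration-response up to 50 uM for actives; loss of signal fitted versus DMSO baseline.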

Test [8] has as its target Norway rat Vesicular Monoamine Transporter (VMAT2), neurotransmitter transporter, Slc18a2 (gene 25549) (UniProt Q01827). Kind of test: NVS_TR_rVMAT2: NovaScreen (NVS) Transporter Assay for Norway rat Vesicular Monoamine Transporter (VMAT2), neurotransmitter transporter (AID 2283376).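 Note: actives lower the bound radioligand signal below the DMSO level.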 In short, it runs like this: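 Tissue: rat forebrain extract. Format: competitive radioligand binding, cell-free. Timepoint: 1 h. Readout: filter radiodetection/scintillation. Screen: 25 uM in duplicate, then concentration series for actives. Baseline: DMSO.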

Test [9] concerns the target human Acetylcholinesterase (AChE), ACHE (gene 43) (UniProt P22303). Nature of the test: NVS_ENZ_hAChE: NovaScreen (NVS) Enzymatic Assay for human Acetylcholinesterase (AChE) (AID 2283129). Put shortly: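 Cell-free colorimetric enzyme-activity assay; compounds read 0.33 hour after dosing, loss of signal vs DMSO baseline. Primary screen in duplicate at 25 uM single concentration, with active compounds retested in concentration series.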

Test [10] deals with human Tyrosine Protein Kinase Receptor Tie-2 (Tie2), TEK (gene 7010) (UniProt Q02763). Nature of the test: NVS_ENZ_hTie2: NovaScreen (NVS) Enzymatic Assay for human Tyrosine Protein Kinase Receptor Tie-2 (Tie2) (AID 2283225). Put shortly: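 Recombinant human Tie2 kinase activity was read cell-free by fluorescence with electrophoretic mobility shift, 1 hour after dosing. The screen used 25 uM in duplicate, then concentration-response up to 50 uM. Signal loss was scored against DMSO.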

Test [11] is described as follows: CCTE_Harrill_HTTr_Apoptosis_PRF_DMEM_12hr: (Pilot) CCTE's 12-hour Apoptosis Assessment for the High-Throughput Transcriptomics (HTTr) Platform, in MCF-7 cells cultured in phenol red-free DMEM + 10% charcoal-stripped fetal bovine serum, Harrill Lab (AID 2283985; active = hit-call score of the fitted dose curve at least 0.9, where 1 is the maximum; inactive = score below 0.9). In short, it runs like this: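 MCF-7 cells in phenol red-free DMEM with 10% charcoal-stripped FBS, eight-point dilution series, 12 h exposure. Caspase-3/7 activation imaged by high content imaging with CellEvent Green reagent; bidirectional fit vs DMSO.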

The target in test [12] is human Aurora Kinase A - serine/threonine-protein Kinase 6 (AurA), AURKA (gene 6790) (UniProt O14965). Nature of the test: NVS_ENZ_hAurA: NovaScreen (NVS) Enzymatic Assay for human Aurora Kinase A - serine/threonine-protein Kinase 6 (AurA) (AID 2283142). In short, it runs like this:
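Cell-free enzymatic assay with human Aurora A, 1 hour after dosing. Fluorescent substrate turnover detected after electrophoretic mobility shift separation of substrate and product. Screened at 25 uM, actives retested in concentration-response up to 50 uM.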

In test [13] the target is human Epidermal Growth Factor Receptor (EGFR), EGFR (gene 1956) (UniProt P00533). Nature of the test: NVS_ENZ_hEGFR: NovaScreen (NVS) Enzymatic Assay for human Epidermal Growth Factor Receptor (EGFR) (AID 2283151). In short, it runs like this: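 Cell-free kinase assay, fluorescence plus electrophoretic mobility shift separating substrate and product, read 1 hour after dosing; loss of signal vs DMSO. Duplicate screen at 25 uM, then concentration-response to 50 uM.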

Test [14] addresses human Raf-1 Proto-Oncogene, serine/threonine Kinase (RAF1), RAF1 (gene 5894) (UniProt P04049). Nature of the test: NVS_ENZ_hRAF1: NovaScreen (NVS) Enzymatic Assay for human Raf-1 Proto-Oncogene, serine/threonine Kinase (RAF1) (AID 2283216). In short, it runs like this: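 Cell-free recombinant kinase with specific fluorescent substrate, product separated by electrophoretic mobility shift; read 1 h after dosing. Primary screen at 25 uM in duplicate; hits then run in concentration-response up to 50 uM, fitted as loss of signal versus DMSO.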

Test [15] deals with rat Monoamine Oxidase, MAO-A, Peripheral (MAOAP), gene 29253. Kind of test: NVS_ENZ_rMAOAP: NovaScreen (NVS) Enzymatic Assay for rat Monoamine Oxidase, MAO-A, Peripheral (MAOAP) (AID 2283237). In short, it runs like this:
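Rat liver mitochondrial membranes served as the MAO-A source, with enzyme activity measured by radiometric scintillation counting 1.17 hours after dosing. Loss of signal was fitted against DMSO; primary screen used 25 uM in duplicate, follow-up used concentration series.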

Test [16] concerns the target rat Monoamine Oxidase, MAO-B, Central (MAOBC), Maob (gene 25750) (UniProt P19643). Kind of test: NVS_ENZ_rMAOBC: NovaScreen (NVS) Enzymatic Assay for rat Monoamine Oxidase, MAO-B, Central (MAOBC) (AID 2283238). Put shortly:
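Compounds were first tested in duplicate at 25 uM against MAO-B from rat brain tissue; those passing the inhibition threshold were retested in concentration series up to 50 uM. Radiodetection by scintillation counting at 1.17 h, analysed against DMSO baseline.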

For test [17], the system named is rat Monoamine Oxidase, MAO-A, Central (MAOAC), gene 29253. Kind of test: NVS_ENZ_rMAOAC: NovaScreen (NVS) Enzymatic Assay for rat Monoamine Oxidase, MAO-A, Central (MAOAC) (AID 2283243).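 Note: potency refers to inhibition seen as signal drop below DMSO baseline.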 In short, it runs like this:
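Rat brain tissue extract used as enzyme source in a cell-free radiometric assay, read by scintillation counting 1.5 hours after dosing. Loss of signal relative to DMSO baseline scored; primary screen at 25 uM in duplicate, actives followed up in concentration series.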

Test [18] addresses human Caspase 2 (CASP2), CASP2 (gene 835) (UniProt P42575). Nature of the test: NVS_ENZ_hCASP2: NovaScreen (NVS) Enzymatic Assay for human Caspase 2 (CASP2) (AID 2283135). In short, it runs like this: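 E. coli-expressed enzyme in a cell-free protease assay, fluorescence read 1 h after dosing. Compounds at 25 uM in duplicate, with concentration-response up to 50 uM for hits; loss of signal against DMSO baseline.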

Test [19] deals with human Protein Tyrosine Phosphatase Receptor Type C (PTPRC), PTPRC (gene 5788) (UniProt P08575). Kind of test: NVS_ENZ_hPTPRC: NovaScreen (NVS) Enzymatic Assay for human Protein Tyrosine Phosphatase Receptor Type C (PTPRC) (AID 2283212). Put shortly: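 Yeast-extracted human PTPRC used in a cell-free colorimetric enzyme activity read-out, 1 h after dosing. Primary screen in duplicate at 25 uM; actives rerun in concentration-response up to 50 uM, DMSO as baseline.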

The subject of the next test is rat CYP2B1, gene 24300. Nature of the test: NVS_ADME_rCYP2B1: NovaScreen (NVS) CYP450-related Enzyme Activity (ADME) Assay for rat CYP2B1 (AID 2283117). Put shortly: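 Recombinant rat CYP2B1 with fluorogenic substrate, read at 0.75 h. Primary screen in duplicate at 10 uM; compounds meeting threshold (e.g., 30% inhibition) re-run in concentration-response up to 20 uM. Fitted against acetonitrile control.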

Chain of Androgen receptor (Homo sapiens) (P10275 whole entry, looked up, the tested form may be a part): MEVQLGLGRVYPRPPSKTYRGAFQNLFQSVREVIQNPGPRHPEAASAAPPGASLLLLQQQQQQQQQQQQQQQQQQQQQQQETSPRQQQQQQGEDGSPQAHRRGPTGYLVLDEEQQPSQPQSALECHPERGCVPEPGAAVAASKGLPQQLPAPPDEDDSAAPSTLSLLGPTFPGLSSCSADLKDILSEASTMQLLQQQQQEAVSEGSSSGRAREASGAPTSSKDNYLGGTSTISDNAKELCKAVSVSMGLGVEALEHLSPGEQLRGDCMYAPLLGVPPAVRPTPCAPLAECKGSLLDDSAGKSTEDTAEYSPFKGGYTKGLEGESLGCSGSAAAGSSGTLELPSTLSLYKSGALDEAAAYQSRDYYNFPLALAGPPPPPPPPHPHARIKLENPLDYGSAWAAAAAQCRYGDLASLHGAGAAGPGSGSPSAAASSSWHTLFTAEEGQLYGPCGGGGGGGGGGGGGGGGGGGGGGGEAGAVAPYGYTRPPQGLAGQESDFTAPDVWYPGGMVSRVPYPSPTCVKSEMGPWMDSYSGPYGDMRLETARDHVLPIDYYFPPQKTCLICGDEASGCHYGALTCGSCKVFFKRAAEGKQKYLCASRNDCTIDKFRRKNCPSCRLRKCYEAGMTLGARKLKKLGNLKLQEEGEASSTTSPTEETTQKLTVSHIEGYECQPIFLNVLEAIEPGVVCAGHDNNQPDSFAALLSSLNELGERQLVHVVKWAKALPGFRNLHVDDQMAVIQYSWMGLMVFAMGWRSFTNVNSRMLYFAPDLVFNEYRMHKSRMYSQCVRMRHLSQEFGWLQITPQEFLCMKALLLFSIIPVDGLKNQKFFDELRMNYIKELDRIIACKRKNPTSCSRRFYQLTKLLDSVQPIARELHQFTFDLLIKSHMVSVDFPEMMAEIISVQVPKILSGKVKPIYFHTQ
Chain of rat Monoamine Oxidase, MAO-B, Peripheral (MAOBP), Maob (gene 25750) (P19643 whole entry, looked up): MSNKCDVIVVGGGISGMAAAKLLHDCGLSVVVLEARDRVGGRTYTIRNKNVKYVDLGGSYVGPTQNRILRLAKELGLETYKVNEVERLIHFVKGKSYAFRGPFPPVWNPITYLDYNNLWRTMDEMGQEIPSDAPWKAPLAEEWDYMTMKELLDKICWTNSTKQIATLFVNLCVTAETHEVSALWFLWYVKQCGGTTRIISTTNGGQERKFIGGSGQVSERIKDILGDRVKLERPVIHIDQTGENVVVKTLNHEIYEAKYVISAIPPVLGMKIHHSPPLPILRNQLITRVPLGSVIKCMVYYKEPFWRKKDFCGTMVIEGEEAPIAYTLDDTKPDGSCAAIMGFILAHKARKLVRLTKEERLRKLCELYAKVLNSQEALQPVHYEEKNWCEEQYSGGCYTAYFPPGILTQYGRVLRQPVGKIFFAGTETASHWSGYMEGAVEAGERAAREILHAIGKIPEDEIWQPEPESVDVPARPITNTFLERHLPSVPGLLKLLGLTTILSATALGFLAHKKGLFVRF
Chain of rat CYP1A2, Cyp1a2 (gene 24297) (P04799 whole entry, looked up): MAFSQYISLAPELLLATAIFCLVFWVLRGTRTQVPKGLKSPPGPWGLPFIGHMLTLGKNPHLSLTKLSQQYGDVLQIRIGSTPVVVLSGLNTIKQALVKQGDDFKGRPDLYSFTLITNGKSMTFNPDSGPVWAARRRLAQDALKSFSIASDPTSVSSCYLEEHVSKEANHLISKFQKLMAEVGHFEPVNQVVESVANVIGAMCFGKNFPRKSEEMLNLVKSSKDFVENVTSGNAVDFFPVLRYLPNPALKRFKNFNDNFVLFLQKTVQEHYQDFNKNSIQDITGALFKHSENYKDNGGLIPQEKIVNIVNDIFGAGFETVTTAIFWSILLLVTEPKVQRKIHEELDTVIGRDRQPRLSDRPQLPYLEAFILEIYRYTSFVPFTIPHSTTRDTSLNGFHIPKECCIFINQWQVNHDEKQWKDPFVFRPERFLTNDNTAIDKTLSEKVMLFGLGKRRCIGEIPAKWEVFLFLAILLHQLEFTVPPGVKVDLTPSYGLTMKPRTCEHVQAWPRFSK
Chain of rat Gamma-Aminobutyric Acid Type A Receptor BDZ, alpha 6 site (GABARa6), Gabra6 (gene 29708) (P30191 whole entry, looked up): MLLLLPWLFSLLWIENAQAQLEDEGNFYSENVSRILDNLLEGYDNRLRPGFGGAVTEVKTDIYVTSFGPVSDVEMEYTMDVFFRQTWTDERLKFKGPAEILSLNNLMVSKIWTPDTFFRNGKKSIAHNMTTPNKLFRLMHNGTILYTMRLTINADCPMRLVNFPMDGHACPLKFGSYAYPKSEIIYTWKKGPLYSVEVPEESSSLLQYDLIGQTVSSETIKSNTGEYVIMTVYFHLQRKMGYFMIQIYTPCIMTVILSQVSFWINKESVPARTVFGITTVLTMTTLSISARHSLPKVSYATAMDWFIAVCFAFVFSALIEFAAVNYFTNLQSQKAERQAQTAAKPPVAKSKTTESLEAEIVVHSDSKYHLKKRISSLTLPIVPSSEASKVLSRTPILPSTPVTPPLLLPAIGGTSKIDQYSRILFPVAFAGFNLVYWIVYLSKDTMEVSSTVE
Chain of human Acetylcholinesterase (AChE), ACHE (gene 43) (P22303 whole entry, looked up): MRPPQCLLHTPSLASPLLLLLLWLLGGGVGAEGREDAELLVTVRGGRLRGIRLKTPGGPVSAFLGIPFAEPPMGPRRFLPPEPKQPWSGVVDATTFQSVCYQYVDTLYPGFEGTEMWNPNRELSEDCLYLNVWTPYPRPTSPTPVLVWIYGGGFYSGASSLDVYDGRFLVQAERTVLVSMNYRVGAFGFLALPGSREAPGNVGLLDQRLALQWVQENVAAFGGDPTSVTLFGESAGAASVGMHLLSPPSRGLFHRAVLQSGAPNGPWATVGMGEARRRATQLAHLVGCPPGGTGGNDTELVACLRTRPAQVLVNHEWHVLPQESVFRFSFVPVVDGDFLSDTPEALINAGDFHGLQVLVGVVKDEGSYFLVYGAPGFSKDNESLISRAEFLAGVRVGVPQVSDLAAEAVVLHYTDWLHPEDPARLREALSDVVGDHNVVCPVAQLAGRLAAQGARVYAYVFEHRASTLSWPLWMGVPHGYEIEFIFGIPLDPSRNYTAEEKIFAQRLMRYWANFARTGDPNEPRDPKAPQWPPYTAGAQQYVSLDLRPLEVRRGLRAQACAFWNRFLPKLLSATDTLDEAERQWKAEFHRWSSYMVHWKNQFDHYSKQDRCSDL
Chain of human Tyrosine Protein Kinase Receptor Tie-2 (Tie2), TEK (gene 7010) (Q02763 whole entry, looked up): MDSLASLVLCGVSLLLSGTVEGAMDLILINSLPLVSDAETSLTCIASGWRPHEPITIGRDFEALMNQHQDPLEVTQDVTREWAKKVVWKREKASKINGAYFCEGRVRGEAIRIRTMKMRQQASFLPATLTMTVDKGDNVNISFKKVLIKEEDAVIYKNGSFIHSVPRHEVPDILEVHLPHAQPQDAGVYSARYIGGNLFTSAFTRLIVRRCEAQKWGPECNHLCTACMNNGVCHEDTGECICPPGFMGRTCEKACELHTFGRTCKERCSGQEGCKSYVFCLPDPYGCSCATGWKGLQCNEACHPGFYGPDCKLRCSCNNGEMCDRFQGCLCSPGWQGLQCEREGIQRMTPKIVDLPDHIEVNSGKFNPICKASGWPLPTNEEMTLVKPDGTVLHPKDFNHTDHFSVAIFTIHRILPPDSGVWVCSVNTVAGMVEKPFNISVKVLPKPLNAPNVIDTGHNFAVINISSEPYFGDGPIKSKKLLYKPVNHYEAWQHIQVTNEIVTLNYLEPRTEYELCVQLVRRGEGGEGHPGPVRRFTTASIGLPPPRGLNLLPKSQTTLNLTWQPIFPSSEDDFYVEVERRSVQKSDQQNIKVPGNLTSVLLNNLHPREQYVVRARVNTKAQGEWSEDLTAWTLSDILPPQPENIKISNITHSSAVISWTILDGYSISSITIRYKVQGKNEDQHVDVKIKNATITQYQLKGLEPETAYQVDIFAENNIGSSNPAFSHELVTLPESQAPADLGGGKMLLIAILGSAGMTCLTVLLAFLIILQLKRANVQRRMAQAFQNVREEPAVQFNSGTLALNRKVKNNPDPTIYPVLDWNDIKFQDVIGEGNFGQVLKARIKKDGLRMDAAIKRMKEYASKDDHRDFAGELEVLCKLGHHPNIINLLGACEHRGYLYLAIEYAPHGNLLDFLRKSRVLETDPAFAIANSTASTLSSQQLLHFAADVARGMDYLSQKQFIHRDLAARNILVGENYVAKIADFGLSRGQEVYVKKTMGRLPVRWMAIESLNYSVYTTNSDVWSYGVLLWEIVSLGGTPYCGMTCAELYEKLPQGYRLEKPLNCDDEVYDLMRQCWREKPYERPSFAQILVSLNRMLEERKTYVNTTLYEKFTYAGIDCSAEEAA
Chain of human Raf-1 Proto-Oncogene, serine/threonine Kinase (RAF1), RAF1 (gene 5894) (P04049 whole entry, looked up): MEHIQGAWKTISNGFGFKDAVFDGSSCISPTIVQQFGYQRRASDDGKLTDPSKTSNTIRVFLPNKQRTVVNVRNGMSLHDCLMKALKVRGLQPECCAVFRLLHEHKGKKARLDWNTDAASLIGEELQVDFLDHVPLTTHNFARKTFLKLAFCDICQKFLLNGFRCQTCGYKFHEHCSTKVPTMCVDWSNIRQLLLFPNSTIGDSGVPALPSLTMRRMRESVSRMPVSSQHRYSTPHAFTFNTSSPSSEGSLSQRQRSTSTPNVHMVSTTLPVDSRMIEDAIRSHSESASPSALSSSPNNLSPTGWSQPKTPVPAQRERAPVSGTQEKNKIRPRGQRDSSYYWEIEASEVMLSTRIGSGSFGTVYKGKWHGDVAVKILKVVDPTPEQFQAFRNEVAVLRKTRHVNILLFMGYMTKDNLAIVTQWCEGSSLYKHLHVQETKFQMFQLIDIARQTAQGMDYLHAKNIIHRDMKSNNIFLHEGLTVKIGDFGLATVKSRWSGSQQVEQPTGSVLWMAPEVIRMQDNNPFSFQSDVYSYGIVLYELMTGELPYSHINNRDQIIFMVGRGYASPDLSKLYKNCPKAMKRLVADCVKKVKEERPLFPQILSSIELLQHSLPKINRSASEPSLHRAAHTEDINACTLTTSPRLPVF
Chain of rat Monoamine Oxidase, MAO-B, Central (MAOBC), Maob (gene 25750) (P19643 whole entry, looked up): as the sequence (P19643 whole entry, looked up) above

Consider `c1ccc2c(c1)c1cccc3ccc4cccc2c4c31`, for which the compound was classed as inactive in test [1] and in test [2].
With `CCC(C)c1cc([N+](=O)[O-])cc([N+](=O)[O-])c1OC(=O)OC(C)C` (stereo not given), the result in test [1] and in test [2] was inactive.
With `Cc1cc(NC(=O)C(=O)O)cc(C)c1Oc1ccc(O)c2c1CCC2`, the compound was called inactive in test [1] and in test [3].
`CCC(C)N(C)C(=O)c1cc2ccccc2c(-c2ccccc2Cl)n1` (stereo not given): the compound was called inactive in test [1], in [4], in [5] and in [7]. The AC50 is 10.2 µM (active) in [6] and 9.67 µM (active) in [8].
`C[C@]12CC[C@@H]3c4ccc(O)cc4C[C@@H](CCCCCCCCCS(=O)CCCC(F)(F)C(F)(F)F)[C@H]3[C@@H]1CC[C@@H]2O` (stereo not given in full): the compound was called inactive in test [1], in test [9], in test [10] and in test [11].
For the compound `O=C(c1ccc(O)cc1O)c1ccc(O)cc1O`, the outcome in test [1], in test [14] and in test [5] was inactive. Further, the AC50 in [12] was 22.2 µM (active); in [13], 25 µM (active); in [15] it was 0.935 µM (active); in [16] it was 12.9 µM (active); in test [17], 6.91 µM (active).
Take `Cc1cccc([N+](=O)[O-])c1C`: the outcome in test [1], in test [18] and in test [19] was inactive.
`NC(=NCCCCCCN=C(N)/N=C(\N)Nc1ccc(Cl)cc1)/N=C(\N)Nc1ccc(Cl)cc1`: the result in [1] was inactive. For the same compound, the AC50 was 5.93 µM (active) with rat CYP2B1, gene 24300 and 20.5 µM (active) in test [17].
